This is a sample that favours compounds with a hit; in the whole collection about 1.3% have one here.
KCNH2 3.1 block – qHTS for Inhibitors of KCHN2 3.1: Mutant qHTS; U2OS KCNH2 3.1, thallium flux FluxOr; active compounds read low; activity change, % (tested at about 1.8 µM); 340,000 compounds, 0.95% hits;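 active = maximum activity change below -70%; inconclusive = maximum activity change from -70% to -50%; inactive = maximum activity change above -50%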;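 also: thallium influx rate constant from kinetic fluorescence after stimulation buffer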
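U2OS cells transduced with KCNH2 3.1 mutant virus (1.77 x 10^8 /mL, 4 h), plated overnight at 37 C, loaded 45 min with FluxOr dye plus Red40 quencher. Thallium flux rate constant from kinetic reads after stimulation buffer, normalised to controls.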
TRPV1 PAM – HTS Assay for Compounds that Act as Potentiators of the Vanilloid Receptor 1; Transient receptor potential cation channel subfamily V member 1 (Homo sapiens), Q8NER1; TRPV1-expressing cells, Fluo-8 calcium influx, capsaicin EC20 potentiation; potentiation, % at 8.33 µM; 320,000 compounds, 0.02% hits; AID 540277, 2011; in the data active = potentiation above about 80%; inconclusive = between about 30% and that limit
Target sequence (Q8NER1 whole entry, looked up): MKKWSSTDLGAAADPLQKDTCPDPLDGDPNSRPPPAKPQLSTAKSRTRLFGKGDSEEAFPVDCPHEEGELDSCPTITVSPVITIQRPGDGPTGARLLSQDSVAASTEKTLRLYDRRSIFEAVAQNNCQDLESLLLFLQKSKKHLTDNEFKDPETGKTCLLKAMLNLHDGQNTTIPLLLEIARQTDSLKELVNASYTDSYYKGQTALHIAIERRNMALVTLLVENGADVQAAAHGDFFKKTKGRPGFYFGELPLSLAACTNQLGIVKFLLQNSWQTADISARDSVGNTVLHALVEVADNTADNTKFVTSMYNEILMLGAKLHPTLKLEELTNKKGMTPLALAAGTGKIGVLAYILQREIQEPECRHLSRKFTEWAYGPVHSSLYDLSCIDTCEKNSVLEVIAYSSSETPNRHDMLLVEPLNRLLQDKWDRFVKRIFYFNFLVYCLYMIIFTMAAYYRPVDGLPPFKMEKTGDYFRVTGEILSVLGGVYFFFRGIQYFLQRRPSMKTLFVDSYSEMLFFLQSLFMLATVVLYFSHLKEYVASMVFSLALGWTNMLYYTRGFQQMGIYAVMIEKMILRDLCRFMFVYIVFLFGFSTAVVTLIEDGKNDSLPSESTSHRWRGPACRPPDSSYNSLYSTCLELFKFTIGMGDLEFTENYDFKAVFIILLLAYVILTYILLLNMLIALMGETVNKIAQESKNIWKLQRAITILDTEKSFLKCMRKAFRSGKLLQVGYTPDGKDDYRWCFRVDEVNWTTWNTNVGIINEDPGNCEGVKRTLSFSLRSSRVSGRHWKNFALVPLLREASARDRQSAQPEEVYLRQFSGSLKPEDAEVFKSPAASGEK
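Fluo-8 calcium influx in TRPV1-expressing cells, kinetic read (ex 480/em 520 nm). Compound added and read 3 min for agonist activity, followed by capsaicin at EC20 final and 2 min further read for enhancement.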
MBNL1 CUG block – qHTS Assay for Inhibitors of MBNL1-poly(CUG) RNA binding; AID 2675, 2010; Potency, µM (doses to about 57.5 µM), most hits filed as inhibitors; 280,000 compounds, 0.036% hits; TR-FRET MBNL1-His/biotin-(CUG)12 binding, 665/545 ratio; Muscleblind-like protein 1 (Homo sapiens), Q9NR56; active = well fitted inhibition curve with a large enough effect in the signal ratio, with a control signal flat, not every such curve was filed as active; inconclusive = small, poorly fitted or top-dose-only effect, or effect the other way, or a change in a side signal; inactive = no such curve, though single readings can be large or run the other way; the % refers to the signal ratio
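His-tagged MBNL1 binding to biotinylated (CUG)12 RNA was measured by TR-FRET using terbium anti-His antibody (0.055 ng/ul final) and streptavidin-XL665 (5 nM final). Compounds were titrated 92 nM to 58 uM; 60 min at room temperature.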
hERG WT inh – qHTS for Inhibitors of KCHN2 3.1: Wildtype qHTS | U2OS, BacMam KCNH2, thallium flux FluxOr; active compounds read low | activity change, % at 1.84 µM | 340,000 compounds, 0.37% hits;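 active = maximum activity change below -70%; inconclusive = maximum activity change between -70% and -50%; inactive = maximum activity change above -50%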
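U2OS cells were transduced with wild-type KCNH2 virus (2.03 x 10^8 / mL) for 4 h at room temperature, then cultured overnight at 37 C. Thallium flux was read with FluxOr dye. Rate constants were normalized to DMSO controls.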
TRPV1 ag – HTS Assay for Compounds that Act as Agonists of the Vanilloid Receptor 1 | Transient receptor potential cation channel subfamily V member 1 (Homo sapiens), Q8NER1 | TRPV1-expressing cells, Fluo-8 calcium influx, agonist mode | activation, % at 8.33 µM | 320,000 compounds, 0.19% hits; in the data active = activation above about 80%; inconclusive = between about 30% and that limit
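Cells expressing TRPV1 were dye-loaded with Fluo-8 and read kinetically: 10 s baseline, 3 min after compound (agonist portion), then 2 min after EC20 capsaicin (allosteric enhancer portion). Calcium-bound dye fluorescence at 480/520 nm.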
Of the large screens only hits and unclear results are named; the others gave an inactive call.

COc1ccc(CN2CCOCCOCCN(Cc3ccc(OC)cc3)CCOCCOCC2)cc1	KCNH2 3.1 block -74
Cc1ccc(C)c(C(=O)CCC(=O)Nc2ccc(N3CCN(C)CC3)cc2C)c1	KCNH2 3.1 block -121.8 (no result: TRPV1 PAM, MBNL1 CUG block, TRPV1 ag)
CN(C)c1ccc(/C=C/C(=O)c2ccc(O)cc2)cc1	hERG WT inh inconclusive (no result: TRPV1 PAM, MBNL1 CUG block, TRPV1 ag)
CCN(CC1CCCN(CCc2cccc(F)c2)C1)C(=O)c1ccoc1C (configuration not stated)	none (no result: TRPV1 PAM, MBNL1 CUG block, TRPV1 ag)
CCN1CCN(C(c2cccs2)C(C)NS(=O)(=O)c2ccc(C)cc2)CC1 (configuration not stated)	KCNH2 3.1 block -75.6 (no result: hERG WT inh)
Cc1cccc(C)c1OCc1cc(C(=O)NC2CCC2)no1	KCNH2 3.1 block -94, TRPV1 ag inconclusive
N#CC1=C(N)NC(SCc2ccc(Br)cc2)=C(C#N)C12CCCCC2	none
COc1ccc2c(c1)CC(N1CCN(C)CC1)c1cc(OC)ccc1S2 (configuration not stated)	none (no result: TRPV1 PAM, MBNL1 CUG block, TRPV1 ag)
CC1(C)OC(=O)C2(Cc3ccccc3N3CCCC32)C(=O)O1 (configuration not stated)	none (no result: KCNH2 3.1 block, MBNL1 CUG block, hERG WT inh)
CCOC(=O)N1CCC(N2Cc3cccc(C(=O)Nc4ccc(CC)cc4)c3C2=O)CC1	KCNH2 3.1 block -112
Oc1ccccc1CNc1cnc2ccccc2c1	none
COc1ccc(OC(C)C(=O)Nc2ccccc2F)cc1 (configuration not stated)	none
CC1CCN(CCOCCOc2ccccc2-c2ccccc2)CC1	none
COc1ccccc1N(C)S(=O)(=O)c1ccc(C(=O)NCC(c2ccco2)N2CCCCC2)cc1 (configuration not stated)	KCNH2 3.1 block -94 (no result: TRPV1 PAM, MBNL1 CUG block, TRPV1 ag)
CCOC(=O)[C@H]1[C@H]2COc3ccccc3[C@@H]2N2C(=O)c3cc(OC)ccc3NC(=O)[C@@]12C	TRPV1 ag inconclusive (no result: MBNL1 CUG block)
Cc1ccc(C(=O)NC(=S)Nc2ccc(CN3CCCCC3)cc2)c(C)c1	KCNH2 3.1 block -73
O=C(NCc1ccccc1)c1ccc(-c2ccc(F)cc2)o1	hERG WT inh -260, TRPV1 ag inconclusive
O=C(COC(=O)c1cccnc1Cl)c1ccc2c(c1)OCCO2	none
CCOC(=O)N1CCC(N2Cc3cccc(C(=O)Nc4ccc(F)cc4)c3C2=O)CC1	none
N=c1n(CC(=O)c2ccc([N+](=O)[O-])cc2)c2ccccc2n1Cc1ccccc1	KCNH2 3.1 block -75
Cc1nc(C(F)(F)F)ccc1C(=O)Nc1ccc(C(F)(F)F)cn1	TRPV1 ag 82.2 (no result: MBNL1 CUG block)
O=C(NCCS(=O)(=O)N1CCN(c2cccc(Cl)c2)CC1)c1ccco1	none (no result: MBNL1 CUG block)
CCN1CCCC1CNc1ncnc2c1[nH]c1ccc(Cl)cc12 (configuration not stated)	KCNH2 3.1 block -110, hERG WT inh -112
N#Cc1ccc(NC(=O)CN2CCN(c3ccccn3)CC2)cc1	KCNH2 3.1 block -76
Cc1ccc(NC(=O)CCN2CCC(Cc3ccccc3)CC2)cc1	KCNH2 3.1 block -124
O=[N+]([O-])c1ccc(CN2CCCCCC2)cc1	MBNL1 CUG block inconclusive
CCN1CCc2nc3ccccc3c(C(=O)Nc3ccc(NC(C)=O)cc3)c2C1	none (no result: MBNL1 CUG block)
O=C(c1ccc2c(c1)OCO2)C1CCCN(Cc2ccccc2OC(F)F)C1 (configuration not stated)	none
CCCCOc1ccc(C(=O)N(C)CC(=O)Nc2ccc(C)cc2)cc1	none
COc1ccc(Cl)cc1NC(=O)C(C)N1CCN(C/C=C/c2ccccc2)CC1 (configuration not stated)	KCNH2 3.1 block -93, hERG WT inh -75
COc1ccc(C(=O)NC(=S)NNC(=O)c2ccccc2O)cc1	KCNH2 3.1 block -82.7
O=C(OCC(=O)N1CCCc2ccccc21)c1cc(Br)ccc1O	none (no result: MBNL1 CUG block)
C[C@@]12C(=O)Nc3ccc(Br)cc3C(=O)N1[C@H]1c3cc(Cl)ccc3OC[C@@H]1[C@@H]2c1ccccc1	KCNH2 3.1 block -74 (no result: MBNL1 CUG block)
Cc1ccc(/C=N/Nc2nc(N3CCCCC3)nc(N3CCCCC3)n2)o1	TRPV1 ag 85
c1ccc(C[C@H]2CN=C(Nc3ccccc3)N2CCC2CCCC2)cc1	KCNH2 3.1 block -94.1 (no result: MBNL1 CUG block)
COc1ccc(C(=O)N2CCC3(CC2)NCCc2[nH]cnc23)cc1	KCNH2 3.1 block -84 (no result: hERG WT inh)
O=C(NC(=S)Nc1ccc(CN2CCOCC2)cc1)c1ccco1	none
COCCNC(=O)C(c1ccc(Cl)cc1)N(C(=O)Cn1nnc2ccccc21)c1cccnc1 (configuration not stated)	none
CC1CCCCN1C(=O)c1ccc(NC(=O)c2ccccc2Cl)cc1 (configuration not stated)	KCNH2 3.1 block inconclusive, hERG WT inh -202
C#CCOCCOCCOCCNc1nc(N2CCN(C(=O)Cn3cc(CC(C)O)nn3)CC2)nc(N2CCN(C(=O)[C@H](C)n3cc(CCCN=C(N)N)nn3)CC2)n1 (some centres not stated)	KCNH2 3.1 block -147
O=C(CCN1CCN(Cc2ccccc2)CC1)NNC(=O)Nc1cccc([N+](=O)[O-])c1	MBNL1 CUG block inconclusive (no result: KCNH2 3.1 block)
O=C(CCNC(=O)c1ccc([N+](=O)[O-])cc1)NCc1cccs1	none (no result: TRPV1 PAM, MBNL1 CUG block, TRPV1 ag)
Cc1ccc(CNC(=O)c2nnn(-c3cccc(C)c3)c2N)cc1	KCNH2 3.1 block -108 (no result: TRPV1 PAM, TRPV1 ag)
COc1ccc(/C=N/NC(=O)c2cccc(COCC(F)(F)C(F)F)c2)cc1	none
O=C(NCCC1=CCCCC1)C1CCN(S(=O)(=O)N2CCCC2)CC1	none
COc1cc2c(cc1OC)C(=O)Cc1ccc3c(c1CN(C)CC2)OCO3	none
COc1ccc(C2NCCC3(O)CCCCC23)c(OC)c1OC (configuration not stated)	hERG WT inh -296
Cc1ccc2nc(SCC(=O)Nc3nonc3N)[nH]c2c1	none
O=C(CC12CC3CC(CC(C3)C1)C2)NC(=S)Nc1ccc(CN2CCOCC2)cc1	KCNH2 3.1 block -77
CCN(CC)CCCOC(=O)c1ccc(OC)cc1O	none
Cc1nnn(C23CC4CC(CC(CC(=O)Nc5ccc(C)c(C)c5)(C4)C2)C3)n1	none (no result: MBNL1 CUG block)
Cc1ccc(S(=O)(=O)Nc2ccc3cc([N+](=O)[O-])ccc3c2[N+](=O)[O-])cc1	none (no result: TRPV1 PAM, MBNL1 CUG block, TRPV1 ag)
O=C(Cn1c(=O)c2c(ncn2Cc2ccccc2)n(Cc2ccccc2)c1=O)NC1CC1	KCNH2 3.1 block -90
CCOC(=O)/C(=C/C=C1\Sc2cc(C)c(C)cc2N1CC)C(C)=O	MBNL1 CUG block inconclusive, TRPV1 ag 105.7
NS(=O)(=O)c1ccc(CCNCc2cc(Cl)ccc2OCc2ccccc2)cc1	none
O=C(CN1C(=O)CCC1=O)Nc1nc(-c2ccc3ccccc3c2)cs1	none
COc1cccc(C(=O)NNC(=O)Cc2ccc([N+](=O)[O-])cc2)c1	none

Screens from PubChem.
